Hits are enriched below; roughly 9.3% of the tested compounds scored in any of these assays.
SMN2 splice enh – SMN2 splice variant enhancement. HEK293 SMN2-luciferase splicing reporter, luminescence, 30-36 h. Potency, µM (top dose mostly 46.1 µM), without a hit: at the highest dose activity change, positive = activation, hits mostly activators. actives 2.8% (n = 210,000). AID 1458; further: % of control where 0% means no effect; nearly all actives have a fitted effect of over 55% in size
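qHTS luciferase splicing reporter: luminescence rises when SMN2 exon 7 is included in transfected HEK293 cells. Compound exposure lasted 30-36 h at 37C, with 4.5 mM final sodium butyrate as control, followed by a ONE-Glo read.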
FLuc modulator – inhibits or activates purified firefly luciferase, miR-21 counter-screen; AID 588342; actives 6.9% (n = 360,000); P08659; Potency, µM (top dose mostly 57.5 µM), for inactives: at the highest dose activity change, negative = inhibition, hits mostly inhibitors; purified FLuc, Km substrates, luminescence inhibition;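 further: plate controls were vehicle for no effect and reference inhibitor for full effect; nearly all actives have a fitted effect of over 55% in size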
Target sequence (P08659 whole entry, looked up): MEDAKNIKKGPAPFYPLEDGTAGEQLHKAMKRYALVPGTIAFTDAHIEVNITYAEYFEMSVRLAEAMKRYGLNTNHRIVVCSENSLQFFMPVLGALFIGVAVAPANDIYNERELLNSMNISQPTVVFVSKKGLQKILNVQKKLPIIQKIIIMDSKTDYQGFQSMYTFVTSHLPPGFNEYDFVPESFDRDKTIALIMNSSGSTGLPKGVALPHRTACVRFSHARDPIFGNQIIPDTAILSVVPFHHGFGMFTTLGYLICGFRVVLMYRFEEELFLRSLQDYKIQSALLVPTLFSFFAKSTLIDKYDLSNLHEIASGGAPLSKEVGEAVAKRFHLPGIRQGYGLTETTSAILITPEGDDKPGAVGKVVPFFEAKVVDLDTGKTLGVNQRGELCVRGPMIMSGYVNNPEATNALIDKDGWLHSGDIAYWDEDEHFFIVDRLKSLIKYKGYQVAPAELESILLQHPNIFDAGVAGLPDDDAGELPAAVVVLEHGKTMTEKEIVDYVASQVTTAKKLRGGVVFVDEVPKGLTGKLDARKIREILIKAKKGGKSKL
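Biochemical qHTS of compounds, final roughly 60 µM downward over six points, against 10 nM purified firefly luciferase using Km concentrations of substrates (10 uM D-luciferin, 10 uM ATP) in Tris acetate pH 7.5 buffer; luminescence output.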
NPC1 prom act – activators of NPC1 promoter. Huh7 NPC1 promoter luciferase reporter, 24 h. Potency, µM (series often up to 9.22 µM), inactives show at the top dose activation, most hits filed as activators. actives 2.4% (n = 320,000). AID 485313; further: % of control where 0% means no effect; nearly all actives have a fitted effect of over 60% in size
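In 1536-well qHTS, Huh7 cells harboring an NPC1 promoter–luciferase construct received compound for 24 h; activation was quantified by luminescence following luciferase reagent addition.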
ELG1 genotoxic – induces genotoxicity in HEK293T cells with luciferase-tagged ELG1 | HEK293T ELG1-luciferase reporter, luminescence, 16 h | Potency, µM (highest dose often 46 µM), for inactives: at the top dose activity change, positive = activation, usual class: activators | actives 1.3% (n = 330,000) | AID 504466; further: % of control where 0% means no effect; nearly all actives have a fitted effect of over 60% in size
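Luminescence read-out: rising ELG1-luciferase signal, reflecting elevated ELG1 protein under genetic stress, flags genotoxic compounds. Cells were treated for 16 hr at 37 °C before ONE-Glo detection.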
ELG1 repair inh – inhibitors of ELG1-dependent DNA repair in HEK293T cells; HEK293T ELG1-luciferase reporter, luminescence, 16 h; DNA damage induced by 5-fluorouridine; Potency, µM (highest dose often 46.1 µM), without a hit: at the top dose activity change, negative = inhibition, most hits filed as inhibitors; actives 2.3% (n = 330,000); further: on the % scale 0 is the no-effect control and ±100 the full control effect; nearly all actives have a fitted effect of over 55% in size
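Cells (2,000 per well) received 5-fluorouridine plus test compound or DMSO and were incubated 16 hr at 37 °C, 5% CO2. Luciferase activity was read by luminescence 30 min after ONE-Glo addition; signal suppression marked inhibition of damage-induced ELG1 function.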
Rab9 prom act – Rab9 promoter activation. Potency, µM (series often up to 9.22 µM), without a hit: at the top dose activation, negative = inhibition, usual class: activators. Huh7 Rab9 promoter-luciferase reporter, luminescence, 24 h. actives 2.8% (n = 320,000). AID 485297; further: % of control where 0% means no effect; nearly all actives have a fitted effect of over 60% in size
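Steps: seed 1500 Huh7 Rab9-luc cells per well, rest 2 h at 37 °C; add compound in DMSO; incubate 24 h; add luciferase reagent, 10 min ambient; read luminescence.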
* hit, by the source's call; [ ] = another dose, or the depositor's remark. The call rests on the fitted dose curve; in most records, active means well fitted curve in the direction sought with a large enough effect; inconclusive means small, poorly fitted or top-dose-only effect, or another doubt; inactive means no such curve, though single readings can be large; an effect the other way counts as inactive or inconclusive. Potency means the concentration at half of the fitted maximal effect.

`COc1ccc(C2CC(c3ccccc3)=NN2S(=O)(=O)c2ccccc2)c(OC)c1` (stereo unspecified) gave SMN2 splice enh 13%, FLuc modulator 3%, NPC1 prom act 5%, ELG1 genotoxic -1%, ELG1 repair inh 13% and Rab9 prom act -1%.
Cc1ccc(OC(=O)c2ccc([N+](=O)[O-])cc2Cl)cn1 was read as FLuc modulator 12µM*, NPC1 prom act -4%, ELG1 genotoxic 1%, ELG1 repair inh -4% and Rab9 prom act -6%[1.84 µM].
Screening O=C(CSc1nnnn1-c1ccccc1)N1N=CCC1c1ccccc1 (stereo unspecified) returned SMN2 splice enh 19%, FLuc modulator 15µM*, NPC1 prom act 4%, ELG1 genotoxic 2%, ELG1 repair inh 1% and Rab9 prom act 14%.
`CC(=O)Nc1ccc(S(=O)(=O)NCc2nc(-c3ccccc3C)no2)cc1` gave FLuc modulator 0%, NPC1 prom act 1%, ELG1 genotoxic -3%, ELG1 repair inh -20% and Rab9 prom act -1%.
Screening COc1ccccc1N1CCN(CC(O)COc2ccc(S(=O)(=O)N3CCOCC3)cc2)CC1 (stereo unspecified) returned SMN2 splice enh -29%, FLuc modulator 0%, NPC1 prom act -1%, ELG1 genotoxic -4%, ELG1 repair inh 10µM* and Rab9 prom act -5%.
`CN(C)NC(=S)Nc1cccc(Cl)c1` gave FLuc modulator -2%, NPC1 prom act 0%, ELG1 genotoxic -4%, ELG1 repair inh 0% and Rab9 prom act 3%.
COc1ccc(OCC(=O)O/N=C(\N)Cc2cccs2)cc1 was read as SMN2 splice enh -7%[1.84 µM], FLuc modulator inconclusive, NPC1 prom act 6%, ELG1 genotoxic 5%, ELG1 repair inh inconclusive and Rab9 prom act 3%.
For Cc1ccc2c(C)nc(Nc3nc(CSc4nc5ccccc5[nH]4)cc(=O)[nH]3)nc2c1 the results were SMN2 splice enh 43%, FLuc modulator 1%, NPC1 prom act -17%, ELG1 genotoxic -2%, ELG1 repair inh 4.6µM* and Rab9 prom act -25%.
`CC(C)(C)c1ccc(-c2nc(NCc3cccnc3)c3ccccc3n2)cc1` gave SMN2 splice enh 25µM*, FLuc modulator 3.4µM*, NPC1 prom act inconclusive, ELG1 genotoxic inconclusive, ELG1 repair inh inconclusive and Rab9 prom act 21%.
Screening Cc1cccc(NS(=O)(=O)c2ccc3nc(-c4ccccc4)[nH]c3c2)c1C returned SMN2 splice enh -14%, FLuc modulator -3%, NPC1 prom act -6%, ELG1 genotoxic -2%, ELG1 repair inh -12% and Rab9 prom act -1%.
Screening S=C(NCCCN1CCOCC1)Nc1ccc(-c2nc3ccccc3[nH]2)cc1 returned SMN2 splice enh -14%, FLuc modulator inconclusive, NPC1 prom act 21%, ELG1 genotoxic -1%, ELG1 repair inh inconclusive and Rab9 prom act 27%.
`COc1ccc(S(=O)(=O)NCCSCc2cccc(C)c2)cc1Br` gave SMN2 splice enh -14%, FLuc modulator 1%, NPC1 prom act 0%, ELG1 genotoxic 3%, ELG1 repair inh inconclusive and Rab9 prom act 5%.
For COc1cc(N=Nc2ccccc2C(=O)O)ccc1O the results were FLuc modulator inconclusive, NPC1 prom act 0%, ELG1 genotoxic 1%, ELG1 repair inh inconclusive and Rab9 prom act -10%.
For CCn1c(C(=O)N2CCC(C(=O)NCc3ccc4c(c3)OCO4)CC2)cc2sccc21 the results were SMN2 splice enh -26%, FLuc modulator 2%, NPC1 prom act 1%, ELG1 genotoxic -10%, ELG1 repair inh 7.3µM* and Rab9 prom act -4%.
Screening O=C(c1cnccn1)N1CCC2(CCN(Cc3ccccc3)CC2)CC1 returned SMN2 splice enh 0%.
CCN(CC)CCOc1c(Br)ccc2c1sc1nc3n(c(=O)c12)CCC3 was read as SMN2 splice enh -29%, FLuc modulator -2%, NPC1 prom act -1%, ELG1 genotoxic inconclusive, ELG1 repair inh -12% and Rab9 prom act -3%.
Screening COc1ccc2c(c1)c(=O)cc(C)n2CC(=O)NCc1ccco1 returned SMN2 splice enh -5%, FLuc modulator 4%, NPC1 prom act 0%, ELG1 genotoxic -10%, ELG1 repair inh -4% and Rab9 prom act 0%.
`CCOc1ccccc1C(=O)N1CCC(n2nnc3cc(C)ccc32)CC1` gave FLuc modulator -2%, NPC1 prom act -4%, ELG1 genotoxic -2%, ELG1 repair inh -11% and Rab9 prom act -4%.
O=C(Nc1ccccc1)c1ccc(NC(=O)C2CC2)cc1 was read as FLuc modulator 7.6µM*, NPC1 prom act 1.6µM*, ELG1 genotoxic 21µM*, ELG1 repair inh inconclusive and Rab9 prom act 2.8µM*.
Screening Cn1c(N)c(C(=O)COC(=O)c2ccc3c(c2)OCCO3)c(=O)n(C)c1=O returned SMN2 splice enh -16%, FLuc modulator inconclusive, NPC1 prom act 0%, ELG1 genotoxic 4%, ELG1 repair inh 10% and Rab9 prom act 15%.
For CCN(Cc1ccccc1)C(=O)c1nn(-c2ccc(OC)cc2)c(=O)c2c1c1ccccc1n2C the results were SMN2 splice enh 0%, FLuc modulator 0%, NPC1 prom act -2%, ELG1 genotoxic -11%, ELG1 repair inh 18µM* and Rab9 prom act -7%.
For O=C(c1ccc2c(c1)OCO2)N1CCN(c2cccc(C(F)(F)F)c2)CC1 the results were FLuc modulator 3%, NPC1 prom act -14%, ELG1 genotoxic -4%, ELG1 repair inh inconclusive and Rab9 prom act 3%.
CCOC(=O)C(/C=C(\C#N)C(=O)OCC)=C(/N)N1CCN(c2ccccc2)CC1 was read as SMN2 splice enh 1%, FLuc modulator 4%, NPC1 prom act -1%, ELG1 genotoxic 2%, ELG1 repair inh 4% and Rab9 prom act -1%.
`Cc1cc2nn(-c3ccc(Cl)cc3)nc2cc1N` gave FLuc modulator 0.34µM*, NPC1 prom act inconclusive, ELG1 genotoxic inconclusive, ELG1 repair inh inconclusive and Rab9 prom act 22%.
Screening Cc1ccc(-c2csc(/C(C#N)=C(\O)CCl)n2)cc1 returned SMN2 splice enh -4%, FLuc modulator 11µM*, NPC1 prom act 23%, ELG1 genotoxic 17%, ELG1 repair inh inconclusive and Rab9 prom act inconclusive.
Screening CCCOc1ccc(OCCSc2ncccn2)cc1 returned SMN2 splice enh 16µM*, FLuc modulator 6.7µM*, NPC1 prom act 3.2µM*, ELG1 genotoxic 10µM*, ELG1 repair inh inconclusive and Rab9 prom act 4µM*.
